Records with an inconclusive call do not appear. Activity calls are given as the source filed them. Calls follow the shape of the dose curve; as a rule, active = well fitted cell-killing curve with a large enough effect; inconclusive = small, poorly fitted or top-dose-only effect; inactive = flat fitted curve, though single readings scatter.
% is scaled to controls: 0 for no effect and ±100 for the full control effect; potency is read from the fitted curve at half-maximal effect.

A short description of the experiment: KB-8-5-11 Cancer Cell Toxicity qHTS against the NCATS CANVASS Library (AID 1347364). Also: nearly all actives have a fitted effect of over 75% in size. The conditions noted are these: KB-8-5-11 MDR cells viability, CellTiter-Glo, 72 h; series mostly up to 46.1 µM; activity change, negative = toxicity: at the top concentration. In a few lines: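 KB-8-5-11 cells, 500/well in DMEM + 10% FBS, given compounds in an 11-point series. Incubated 72 h at 37 °C. Viability by CellTiter-Glo luminescence. Confirmation also run with 1 uM tariquidar.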
(In general: Quantitative high-throughput screening tests each substance at several concentrations.)
With `CC1=CC2CC[C@@H]3[C@@H](C)C[C@H](C)[C@@H](C1)N23` (stereo partly specified), the compound was classed as inactive.

Regarding `CC=C1CN(C=O)[C@H]2C[C@@H]1[C@@H](C(=O)OC)[C@@]13CCOC21Nc1ccccc13` (stereo partly specified), the “activity change, negative = toxicity” value was -20.4% (inactive).

For the compound `C[C@@H]1CC[C@@H](c2ccoc2)N2C[C@@]3(CC[C@@H]12)CS[C@@]1(CC[C@H]2[C@H](C)CC[C@@H](c4ccoc4)N2[C@@H]1O)C3`, the Potency is 8.33 µM (active).

In the case of `CCN1C[C@]2(C)CC[C@@H](O)[C@]34C1[C@H](C[C@H]23)C12CCC(CC14)[C@](O)(CO)[C@H]2O` (stereo partly specified), the outcome was inactive.

With `CO[C@@H](/C=C/CC/C=C/C(=O)O)[C@@H](O)[C@H](C)[C@@H](O)/C(C)=C/[C@H](C)C(=O)CCCC1CC(=O)NC(=O)C1`, the result was inactive.

Turning to `CCCC[C@@H]1CC[C@H]2CCCC(CCC)N12` (stereo partly specified), the “activity change, negative = toxicity” value was -0.242% (inactive).

For the compound `C[C@]12CC(O)C3[C@@H](CCC4C[C@@H](O)CC[C@@]43CO)[C@@]1(O)CCC2C1=CC(=O)OC1` (stereo partly specified), the “activity change, negative = toxicity” value is 7.53% (inactive).

Turning to `CO[C@@H](/C=C/CC/C=C/C(=O)O)[C@@H](O)[C@H](C)/C=C(\C)[C@@H](O)[C@H](C)C(=O)CCCC1CC(=O)NC(=O)C1`, the compound was classed as inactive.

As to `O=C(c1ccccc1O)c1[nH]c(Cl)c(Cl)c1-n1c(C(=O)c2ccccc2O)cc(Cl)c1Cl`, the Potency is 2.64 µM (active).

`CC[C@@H]1CN2CC[C@@]3(O)C(=Nc4cccc(OC)c43)[C@@H]2C[C@@H]1/C(=C\OC)C(=O)OC`: the compound was classed as inactive.

Consider `c1ccc2c3c([nH]c2c1)CNCC3`, for which the “activity change, negative = toxicity” value was -8% (inactive).

In the case of `CNCCc1ccccc1`, the outcome was inactive.

In the case of `CO[C@H](c1ccccc1)[C@H]1NC(=O)C(C)NC(=O)C(C[C@@H](C)CO)N(C)C(=O)[C@@H](C(O)c2cn(C(C)(C)C3CO3)c3ccccc23)NC(=O)C(C(C)C=C(C)C)NC(=O)C(CC(C)C)N(C)C(=O)C(C(C)C)NC1=O` (stereo partly specified), the “activity change, negative = toxicity” value was -0.339% [at 27.5 µM] (inactive).

For the compound `CC1=CC(=O)C2=C(C)C[C@H](O)[C@@H]3[C@H](OC(=O)[C@@H]3C)[C@@H]12`, the call was inactive.

In the case of `CCN1C[C@]2(C)CC[C@H](O)[C@]34C1C(C[C@H]23)[C@@]12CC[C@H](CC14)[C@](O)(COC(=O)c1ccc(OC)c(OC)c1)[C@H]2O` (stereo partly specified), the “activity change, negative = toxicity” value is -20.1% (inactive).

For the compound `CCC(=O)CCCCC[C@@H]1NC(=O)[C@H]2CCCCN2C(=O)[C@H]([C@@H](C)CC)NC(=O)[C@H](Cc2cn(OC)c3ccccc23)NC1=O`, the Potency is 13.2 µM (active).

The values are drawn from PubChem BioAssay (NCATS).
